According to publication PMC11062922 (Nature Chemical Biology, 2023):
Where two headings read alike, the source gives them in different places.

Key:
[1] = test system: ABL1; set-up: species or system human, MV4-11 + K-562 + COLO205 + SK-N-BE2 + OVCAR-8; conditions: read-out: apparent Kd, compound concentrations: 100 nM and 1000 nM (sheet 'Samples'), n = 1
[2] = test system: ABL2; set-up: species or system human, MV4-11 + K-562 + COLO205 + SK-N-BE2 + OVCAR-8; conditions: read-out: apparent Kd, compound concentrations: 100 nM and 1000 nM (sheet 'Samples'), n = 1
[3] = test system: BCR; set-up: species or system human, MV4-11 + K-562 + COLO205 + SK-N-BE2 + OVCAR-8; conditions: read-out: apparent Kd, compound concentrations: 100 nM and 1000 nM (sheet 'Samples'), n = 1
[4] = test system: FYN; set-up: species or system human, MV4-11 + K-562 + COLO205 + SK-N-BE2 + OVCAR-8; conditions: read-out: apparent Kd, compound concentrations: 100 nM and 1000 nM (sheet 'Samples'), n = 1
[5] = test system: HCK; set-up: species or system human, MV4-11 + K-562 + COLO205 + SK-N-BE2 + OVCAR-8; conditions: read-out: apparent Kd, compound concentrations: 100 nM and 1000 nM (sheet 'Samples'), n = 1
[6] = test system: LCK; set-up: species or system human, MV4-11 + K-562 + COLO205 + SK-N-BE2 + OVCAR-8; conditions: read-out: apparent Kd; compound concentrations: 100 nM and 1000 nM (sheet 'Samples'), CATDS: 2.0561496325198901E-2; n = 1
[7] = test system: PTK6; set-up: species or system human, MV4-11 + K-562 + COLO205 + SK-N-BE2 + OVCAR-8; conditions: read-out: apparent Kd, compound concentrations: 100 nM and 1000 nM (sheet 'Samples'), n = 1
[8] = test system: RET; set-up: species or system human, MV4-11 + K-562 + COLO205 + SK-N-BE2 + OVCAR-8; conditions: read-out: apparent Kd, compound concentrations: 100 nM and 1000 nM (sheet 'Samples'), n = 1
[9] = test system: RIPK2; set-up: species or system human, MV4-11 + K-562 + COLO205 + SK-N-BE2 + OVCAR-8; conditions: read-out: apparent Kd, compound concentrations: 100 nM and 1000 nM (sheet 'Samples'), n = 1
[10] = test system: TNK1; set-up: species or system human, MV4-11 + K-562 + COLO205 + SK-N-BE2 + OVCAR-8; conditions: read-out: apparent Kd; compound concentrations: 100 nM and 1000 nM (sheet 'Samples'), CATDS: 2.1534980047370499E-2; n = 1
[11] = test system: YES1; set-up: species or system human, MV4-11 + K-562 + COLO205 + SK-N-BE2 + OVCAR-8; conditions: read-out: apparent Kd; compound concentrations: 100 nM and 1000 nM (sheet 'Samples'), CATDS: 2.1066601667733099E-2; n = 1
[12] = test system: AAK1; set-up: species or system human, MV4-11 + K-562 + COLO205 + SK-N-BE2 + OVCAR-8; conditions: read-out: apparent Kd, compound concentrations: 100 nM and 1000 nM (sheet 'Samples'), n = 1
[13] = test system: CLK1; set-up: species or system human, MV4-11 + K-562 + COLO205 + SK-N-BE2 + OVCAR-8; conditions: read-out: apparent Kd, compound concentrations: 100 nM and 1000 nM (sheet 'Samples'), n = 1
[14] = test system: CLK4; set-up: species or system human, MV4-11 + K-562 + COLO205 + SK-N-BE2 + OVCAR-8; conditions: read-out: apparent Kd, compound concentrations: 100 nM and 1000 nM (sheet 'Samples'), n = 1
[15] = test system: CSNK2A1;CSNK2A3; set-up: species or system human, MV4-11 + K-562 + COLO205 + SK-N-BE2 + OVCAR-8; conditions: read-out: apparent Kd, compound concentrations: 100 nM and 1000 nM (sheet 'Samples'), n = 1
[16] = test system: CSNK2A2; set-up: species or system human, MV4-11 + K-562 + COLO205 + SK-N-BE2 + OVCAR-8; conditions: read-out: apparent Kd, compound concentrations: 100 nM and 1000 nM (sheet 'Samples'), n = 1
[17] = molecular target: Q6ZSR9 (human, UniProt Q6ZSR9); set-up: species or system MV4-11 + K-562 + COLO205 + SK-N-BE2 + OVCAR-8; conditions: read-out: apparent Kd, compound concentrations: 100 nM and 1000 nM (sheet 'Samples'), n = 1
Sequence of Q6ZSR9 (Q6ZSR9 whole entry, looked up): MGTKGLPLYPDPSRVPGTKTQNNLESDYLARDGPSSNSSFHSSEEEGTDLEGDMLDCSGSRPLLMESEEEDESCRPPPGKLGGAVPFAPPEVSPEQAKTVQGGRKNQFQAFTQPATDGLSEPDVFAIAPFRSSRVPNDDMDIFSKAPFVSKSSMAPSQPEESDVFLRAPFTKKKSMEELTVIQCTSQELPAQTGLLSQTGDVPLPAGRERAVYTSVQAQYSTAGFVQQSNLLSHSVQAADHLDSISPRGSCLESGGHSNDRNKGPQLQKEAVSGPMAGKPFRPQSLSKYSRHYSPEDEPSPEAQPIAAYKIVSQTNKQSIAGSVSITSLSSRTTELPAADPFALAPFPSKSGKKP

[18] = test system: GAK; set-up: species or system human, MV4-11 + K-562 + COLO205 + SK-N-BE2 + OVCAR-8; conditions: read-out: apparent Kd, compound concentrations: 100 nM and 1000 nM (sheet 'Samples'), n = 1
[19] = test system: RIPK3; set-up: species or system human, MV4-11 + K-562 + COLO205 + SK-N-BE2 + OVCAR-8; conditions: read-out: apparent Kd, compound concentrations: 100 nM and 1000 nM (sheet 'Samples'), n = 1

CN1C(=O)c2ccccc2N(C)c2nc(Nc3cnn(C4CCNCC4)c3)ncc21 [XMD-17-51] was tested, and the potency estimated from few doses ([1]; CATDS: 3.0247523924653401E-2) was 152 nM, the potency estimated from few doses ([2]; CATDS: 2.0369269177780699E-2) was 429 nM and the potency estimated from few doses ([3]; CATDS: 6.3621758322441394E-2) was 32.4 nM. For the same compound, the potency estimated from few doses ([4]; CATDS: 1.52897278360091E-2) was 1140 nM, the potency estimated from few doses ([5]; CATDS: 1.5765780158237999E-2) was 1000 nM and the potency estimated from few doses [6] was 418 nM. The potency estimated from few doses ([7]; CATDS: 1.5181861275826099E-2) was 1170 nM, the potency estimated from few doses ([8]; CATDS: 5.3896447188978902E-2) was 44.2 nM and the potency estimated from few doses ([9]; CATDS: 1.9176534260091301E-2) was 514 nM. For the same compound, the potency estimated from few doses [10] was 366 nM and the potency estimated from few doses [11] was 389 nM.

COc1ccccc1CCNC1=NC(=O)/C(=C/c2ccc3ncccc3c2)S1 [RO4503316-000] was tested, and the potency estimated from few doses ([12]; CATDS: 8.9875957971869994E-2) was 1540 nM, the potency estimated from few doses ([13]; CATDS: 0.207972147405552) was 120 nM and the potency estimated from few doses ([14]; CATDS: 0.25242389415209998) was 86.4 nM. It also gave a potency estimated from few doses ([15]; CATDS: 0.132518653833052) of 327 nM, a potency estimated from few doses ([16]; CATDS: 0.17333569062509099) of 171 nM and a potency estimated from few doses ([17]; CATDS: 9.2411068480935804E-2) of 1310 nM.

O=C1N=C(NCCc2cccc(Cl)c2)S/C1=C\c1ccc2ncccc2c1 [RO4509201-000] was tested, and the potency estimated from few doses ([12]; CATDS: 5.6248629663802403E-2) was 1640 nM, the potency estimated from few doses ([13]; CATDS: 0.11223755313714801) was 275 nM and the potency estimated from few doses ([14]; CATDS: 0.15614566648302999) was 153 nM. It also gave a potency estimated from few doses ([15]; CATDS: 0.170383689424982) of 133 nM and a potency estimated from few doses ([16]; CATDS: 0.201313292648233) of 103 nM.

For Cc1ccc(O)cc1Nc1ccnc2cc(-c3ccccn3)ccc12.Cl [GW440139A], the potency estimated from few doses ([1]; CATDS: 2.9086276614824699E-2) was 609 nM, the potency estimated from few doses ([2]; CATDS: 3.5730235281971501E-2) was 238 nM and the potency estimated from few doses ([3]; CATDS: 6.7644332106689603E-2) was 40.7 nM. For the same compound, the potency estimated from few doses ([18]; CATDS: 4.3663241287780298E-2) was 121 nM, the potency estimated from few doses ([8]; CATDS: 4.9371716156535399E-2) was 85.8 nM and the potency estimated from few doses ([9]; CATDS: 3.9139887822916601E-2) was 171 nM. The potency estimated from few doses ([19]; CATDS: 4.4642127518175201E-2) was 114 nM.

Cc1cccc(Nc2nc(NCCN)ncc2C(N)=O)c1 [GSK1292139B] gave a potency estimated from few doses ([12]; CATDS: 0.21003536001632001) of 164 nM and a potency estimated from few doses ([17]; CATDS: 0.320838512301937) of 88 nM.

Compound O=C1N=C(NCCc2ccccn2)S/C1=C\c1ccc2ncccc2c1 [RO4508346-000] has a potency estimated from few doses ([12]; CATDS: 8.8556384492670503E-2) of 711 nM, a potency estimated from few doses ([13]; CATDS: 0.10354679729128299) of 485 nM and a potency estimated from few doses ([14]; CATDS: 0.116533275678242) of 377 nM. The potency estimated from few doses ([15]; CATDS: 0.14119727464160201) was 262 nM, the potency estimated from few doses ([16]; CATDS: 0.15250276369697799) was 229 nM and the potency estimated from few doses ([17]; CATDS: 9.3045263541922094E-2) was 625 nM. It also gave a potency estimated from few doses ([9]; CATDS: 9.0933210372185796E-2) of 663 nM.

With COc1cc(Nc2nccc(N3CCC(NC(=O)C4COc5ccccc5O4)C3)n2)cc(OC)c1OC (stereo not shown) [GSK1379761A] the potency estimated from few doses ([12]; CATDS: 0.26357344915845798) was 1120 nM and the potency estimated from few doses ([17]; CATDS: 0.25714063136794202) was 1170 nM.

For Cl.Oc1cccc(Nc2ccnc3cc(-c4ccncc4)ccc23)c1 [GW494601A], the potency estimated from few doses ([1]; CATDS: 3.6017646503182399E-2) was 127 nM, the potency estimated from few doses ([2]; CATDS: 5.7742248446513503E-2) was 32.5 nM and the potency estimated from few doses ([3]; CATDS: 9.7304657047822804E-2) was 10.5 nM. It also gave a potency estimated from few doses ([4]; CATDS: 2.0819366263931199E-2) of 1150 nM, a potency estimated from few doses ([18]; CATDS: 8.36996948680125E-2) of 14.1 nM and a potency estimated from few doses ([5]; CATDS: 2.0776424104180801E-2) of 1170 nM. For the same compound, the potency estimated from few doses ([7]; CATDS: 1.98277031575195E-2) was 1530 nM, the potency estimated from few doses ([8]; CATDS: 7.2637191041935695E-2) was 19 nM and the potency estimated from few doses ([9]; CATDS: 0.103970438166355) was 9.31 nM. It also gave a potency estimated from few doses ([19]; CATDS: 6.8751849319998101E-2) of 21.5 nM.

O=C1N=C(NCC(CO)c2ccccc2)S/C1=C\c1ccc2ncccc2c1 (stereo not shown) [RO4582641-000] showed a potency estimated from few doses ([12]; CATDS: 0.17753366584660099) of 89.4 nM, a potency estimated from few doses ([13]; CATDS: 0.190725453373879) of 79.6 nM and a potency estimated from few doses ([14]; CATDS: 7.8741262727809305E-2) of 590 nM. The potency estimated from few doses ([15]; CATDS: 0.138008161076002) was 140 nM, the potency estimated from few doses ([16]; CATDS: 0.126393310474474) was 167 nM and the potency estimated from few doses ([17]; CATDS: 0.16856489309537501) was 97.6 nM. For the same compound, the potency estimated from few doses ([9]; CATDS: 7.9715899202970897E-2) was 565 nM.

O=C1N=C(N[C@@H](CO)c2ccccc2)S/C1=C\c1ccc2ncccc2c1 [RO4554340-000] was tested, and the potency estimated from few doses ([12]; CATDS: 0.158998542924943) was 1190 nM, the potency estimated from few doses ([13]; CATDS: 0.44812709075051699) was 156 nM and the potency estimated from few doses ([14]; CATDS: 0.232280366030543) was 478 nM. It also gave a potency estimated from few doses ([17]; CATDS: 0.16133585717123999) of 1140 nM.

With COc1cc(Nc2ccnc3cc(-c4ccncc4)ccc23)cc(OC)c1OC.Cl [GW494610A] the potency estimated from few doses ([1]; CATDS: 2.4379025884203698E-2) was 1070 nM, the potency estimated from few doses ([2]; CATDS: 2.97420098626874E-2) was 523 nM and the potency estimated from few doses ([3]; CATDS: 4.8840213207685099E-2) was 133 nM. The potency estimated from few doses ([18]; CATDS: 0.18484170134518799) was 10.7 nM, the potency estimated from few doses ([9]; CATDS: 0.24490143470797801) was 7.12 nM and the potency estimated from few doses ([19]; CATDS: 2.5857205413597002E-2) was 848 nM.

With O=C1N=C(NCCc2cccc(F)c2)S/C1=C\c1ccc2ncccc2c1 [RO4508344-000] the potency estimated from few doses ([12]; CATDS: 0.102414054055007) was 806 nM, the potency estimated from few doses ([13]; CATDS: 0.18459427931802) was 278 nM and the potency estimated from few doses ([14]; CATDS: 0.11348899784144) was 644 nM. It also gave a potency estimated from few doses ([15]; CATDS: 0.10848766260937499) of 709 nM, a potency estimated from few doses ([16]; CATDS: 0.12392603207531599) of 541 nM and a potency estimated from few doses ([17]; CATDS: 9.5289389413805506E-2) of 958 nM.
